PubChem BioAssay (NCATS)
Records with an inconclusive call do not appear. Active and inactive are the calls of the source. Calls follow the shape of the dose curve; as a rule, active = well fitted cell-killing curve with a large enough effect; inconclusive = small, poorly fitted or top-dose-only effect; inactive = no such curve, though single readings can be large or run the other way. Bridge positions count the residues as written; N and C are the ends. Square brackets hold non-standard residues; d marks the D form. Side chains are listed from the residue outwards. Peptide text beside a SMILES is read from it. * marks the point of attachment. Phg(4-OMe) = COc1ccc([C@H](N)C(=O)O)cc1; d(aIle) = CC[C@H](C)[C@@H](N)C(=O)O; d(aThr) = C[C@@H](O)[C@@H](N)C(=O)O; NMeF = CN[C@@H](Cc1ccccc1)C(=O)O; Isobutyryl = CC(C)C(=O)*

Test: MCF7 Cancer Cell Toxicity qHTS against the NCATS CANVASS Library (AID 1347369)
Conditions: MCF7 viability, ATP luminescence (CellTiter-Glo), 72 h; series mostly up to 46 µM; activity change, negative = cytotoxicity: at the top concentration
Method in brief: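 This 72 hr qHTS scored MCF7 viability by CellTiterGlo luminescence, with 500 cells/well; bortezomib titration ran as control.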
% is scaled to controls: 0 for no effect and ±100 for the full control effect.

Row | Compound | activity change, negative = cytotoxicity | outcome
1 | Cc1occ2c1C(=O)c1c(cc(O)c(O)c1O)C2=O | -7.45% (inactive) | –
2 | O=C1CC2OCC=C3CN4C5CC3C2[C@@H]2N1c1ccccc1[C@]52C[C@@H]4C1=C[C@H]2C3CC4N(CC[C@@]45c4ccccc4N(C1=O)[C@@H]25)C/C3=C/CO (some centres undefined) | -1.17% (inactive) | –
3 | C/C=C(/C)c1c(Cl)c(O)c(C)c2c1Oc1c(Cl)c(O)c(Cl)c(C)c1C(=O)O2 | – | inactive
4 | C=C[C@@]1(C)CC[C@@H]([C@H](C)C(=O)/C=C/C(C)(C)O)O1 | -29.6% (inactive) | –
5 | C=CC(CCCCC)C1C(=O)NC(=O)C1C(=O)C1C(/C=C/C)C=CC2CC(C(=O)O)CC(C)C21 (centres undefined) | -16.2% (inactive) | –
6 | C=C1CC[C@@H](O[C@H]2C[C@@](O)([C@H](C)NC(=O)c3[nH]c(C)c(Cl)c3Cl)[C@H](O)[C@@H](C)O2)[C@@H]2C=C[C@H](C)C(/C(O)=C3/C(=O)[C@H](C(C)C)N([C@@H]4O[C@H](C)[C@H](OC(N)=O)[C@H](OC(C)=O)[C@@H]4OC)C3=O)[C@@H]12 (some centres undefined) | – | inactive
7 | COc1ccc([C@@H]2CC(=O)c3c(cc(O)c(C/C=C(\C)CCC=C(C)C)c3O)O2)cc1 | -4.45% [at 9.17 µM] (inactive) | –
8 | O=c1cc(-c2ccc(O)c(O)c2)oc2cc(O[C@@H]3O[C@H](CO)[C@@H](O)[C@H](O)[C@H]3O)cc(O)c12 | -1.91% (inactive) | –
9 | CC[C@H](C)[C@H]1NC(=O)[C@@H](NC(=O)C(C)C)[C@@H](C)OC(=O)[C@H](COC(=O)CNC(C)=O)NC(=O)[C@@H]([C@@H](C)O)NC(=O)[C@H](Cc2ccccc2)N(C)C(=O)[C@H](c2ccc(OC)cc2)NC1=O (Isobutyryl-T[d(aIle)][Phg(4-OMe)][NMeF][d(aThr)]S([Gly-Ac]); ester 1-C) | – | inactive
